# According to PubChem BioAssay (EPA / NIEHS):
# Where “and” joins values, the source holds several entries; their conditions need not be identical. Equal entries are not always repeated. Where a structure was tested more than once in an assay, its records may differ in their call. Calls of active or inactive are those of the source. The calls were made as follows: active = hit-call score of the fitted dose curve at least 0.9, where 1 is the maximum; inactive = score below 0.9.
# Experiments:
# [1] = read-out: Tissue Factor, F3 (gene 2152); test: BSK_CASM3C_TissueFactor: BioMAP Diversity Plus: CASM3C Assay for Tissue Factor Biomarker Activity (AID 2283052); details: primary human coronary artery smooth muscle cells; actives raise or lower the signal;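 also: cell surface tissue factor protein level read by ELISA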
# [2] = read-out: Interferon-gamma inducible Protein 10 (IP10), CXCL10 (gene 3627); test: BSK_hDFCGF_IP10: BioMAP Diversity Plus: hDFCGF Assay for Interferon-gamma inducible Protein 10 (IP10) Biomarker Activity (AID 2283053); details: primary human foreskin fibroblasts; actives raise or lower the signal
# Outline: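 ELISA read-out of IP-10 (CXCL10) from primary human skin fibroblasts, 24 h after compound addition. Gain or loss of signal versus DMSO baseline, bidirectional curve fitting.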
# [3] = read-out: Urokinase-type plasminogen activator receptor (uPAR), PLAUR (gene 5329); test: BSK_CASM3C_uPAR: BioMAP Diversity Plus: CASM3C Assay for Urokinase-type plasminogen activator receptor (uPAR) Biomarker Activity (AID 2283054); details: primary human coronary artery smooth muscle cells; actives raise or lower the signal;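 also: cell-surface uPAR protein level quantified by ELISA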
# [4] = read-out: Vascular cell adhesion molecule 1 (VCAM1), VCAM1 (gene 7412); test: BSK_CASM3C_VCAM1: BioMAP Diversity Plus: CASM3C Assay for Vascular cell adhesion molecule 1 (VCAM1) Biomarker Activity (AID 2283055); details: primary human coronary artery smooth muscle cells; actives raise or lower the signal;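 also: VCAM-1 protein level quantified by ELISA on the cells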
# [5] = read-out: Epidermal growth factor receptor (EGFR), EGFR (gene 1956); test: BSK_hDFCGF_EGFR: BioMAP Diversity Plus: hDFCGF Assay for Epidermal growth factor receptor (EGFR) Biomarker Activity (AID 2283057); details: primary human foreskin fibroblasts; actives raise or lower the signal
# Outline: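 ELISA readout of EGFR on human dermal fibroblasts (primary foreskin cells), 24 h post-dosing; bidirectional curve fit vs DMSO baseline, gain or loss of signal scored.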
# [6] = read-out: Interleukin-8 (IL8), CXCL8 (gene 3576); test: BSK_hDFCGF_IL8: BioMAP Diversity Plus: hDFCGF Assay for Interleukin-8 (IL8) Biomarker Activity (AID 2283058); details: primary human foreskin fibroblasts; actives raise or lower the signal
# Outline: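 IL-8 levels read by ELISA at 24 hours after dosing human skin fibroblast cultures. Parallel SRB staining assessed overt cytotoxicity, and gain or loss of signal was fitted against DMSO control.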
# [7] = BSK_hDFCGF_Proliferation: Cell Proliferation Assessment in the BioMAP Diversity Plus: hDFCGF Assay (AID 2283059); details: primary human foreskin fibroblasts;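 also: curves fitted for both rise and fall of signal versus DMSO baseline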
# Outline: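 Primary human foreskin fibroblasts, sub-confluent; […]; 10% TCA fix, 0.1% SRB stain, A560 total protein. Gain/loss fitted bidirectionally vs DMSO control.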
# [8] = read-out: Macrophage colony-stimulating factor (MCSF), CSF1 (gene 1435); test: BSK_hDFCGF_MCSF: BioMAP Diversity Plus: hDFCGF Assay for Macrophage colony-stimulating factor (MCSF) Biomarker Activity (AID 2283060); details: primary human foreskin fibroblasts; actives raise or lower the signal
# Outline: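 M-CSF levels read by ELISA at 24 h post-dosing in human skin fibroblasts. Parallel cultures stained with SRB assessed cytotoxicity at the same time point; response fitted in both directions against the DMSO baseline.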
# [9] = BSK_hDFCGF_SRB: Viability Assessment in the BioMAP Diversity Plus: hDFCGF Assay (AID 2283061); details: primary human foreskin fibroblasts;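 also: cells exposed to compound for 24 h before the read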
# Outline: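 Viability was read as total protein: after 10% TCA fixation, wells were stained with 0.1% sulforhodamine B and read at 560 nm. Primary human foreskin fibroblasts were dosed for 24 h, with bidirectional fitting versus DMSO.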
# [10] = read-out: Collagen III, COL3A1 (gene 1281); test: BSK_hDFCGF_CollagenIII: BioMAP Diversity Plus: hDFCGF Assay for Collagen III Biomarker Activity (AID 2283056); details: primary human foreskin fibroblasts; actives raise or lower the signal
# Outline: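 ELISA readout of Collagen III in human dermal (foreskin) fibroblasts, taken 24 h post-treatment. Gain or loss relative to DMSO vehicle fitted in both directions.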
compound,measurement,setting,value
C#CCN1C(=O)COc2cc(F)c(N3C(=O)C4=C(CCCC4)C3=O)cc21,outcome,[1],inactive
same,outcome,[2],inactive
same,outcome,[3],inactive
same,outcome,[4],inactive
same,outcome,[5],inactive
same,outcome,[6],inactive
same,outcome,[7],inactive
same,outcome,[8],inactive
same,outcome,[9],inactive
CCOCN(C(=O)CCl)c1c(C)cccc1CC,outcome,[1],inactive
same,AC50,[2],20 µM (active)
same,outcome,[3],inactive
same,AC50,[4],20 µM (active)
same,outcome,[5],inactive
same,outcome,[6],inactive
same,AC50,[7],14.5 µM (active)
same,AC50,[8],9.55 µM (active)
same,outcome,[9],inactive
O=C(Nc1ccccc1)Nc1cnns1,outcome,[1],inactive
same,outcome,[2],inactive
same,outcome,[3],inactive
same,outcome,[4],inactive
same,outcome,[10],inactive
same,outcome,[6],inactive
same,outcome,[7],inactive
same,outcome,[8],inactive
same,outcome,[9],inactive
CNC(=O)Oc1cccc(N=CN(C)C)c1,outcome,[1],inactive
same,AC50,[2],15.2 µM (active)
same,outcome,[3],inactive
same,outcome,[4],inactive
same,outcome,[10],inactive
same,outcome,[6],inactive
same,AC50,[7],24.2 µM (active)
same,AC50,[8],15.9 µM (active)
same,outcome,[9],inactive
C[C@H]1[C@H](c2ccc(Cl)cc2)SC(=O)N1C(=O)NC1CCCCC1,outcome,[1],inactive
same,AC50,[2],20 µM (active)
same,outcome,[3],inactive
same,outcome,[4],inactive
same,AC50,[10],5.46 µM (active)
same,outcome,[5],inactive
same,outcome,[6],inactive
same,AC50,[7],9.3 µM (active)
same,AC50,[8],9.15 µM (active)
same,AC50,[9],8.97 µM (active)
COc1cc(OC)nc(NC(=O)NS(=O)(=O)c2cc(NC=O)ccc2C(=O)N(C)C)n1,outcome,[1],inactive
same,outcome,[2],inactive
same,outcome,[3],inactive
same,outcome,[4],inactive
same,outcome,[5],inactive
same,outcome,[6],inactive
same,outcome,[7],inactive
same,outcome,[8],inactive
same,outcome,[9],inactive
O=C(NC(=O)c1c(F)cccc1F)Nc1ccc(OC(F)(F)C(F)OC(F)(F)F)c(Cl)c1 (configuration not stated),outcome,[1],inactive
same,outcome,[2],inactive
same,outcome,[3],inactive
same,outcome,[4],inactive
same,outcome,[5],inactive
same,outcome,[6],inactive
same,outcome,[7],inactive
same,outcome,[8],inactive
same,outcome,[9],inactive
ClC1C(Cl)C(Cl)C(Cl)C(Cl)C1Cl (configuration not stated),outcome,[1],inactive
same,AC50,[2],32.2 µM (active)
same,outcome,[2],inactive
same,AC50,[3],29 µM (active)
same,outcome,[3],inactive
same,AC50,[4],32.2 µM (active) and 32.4 µM (active)
same,outcome,[4],inactive
same,outcome,[5],inactive
same,outcome,[6],inactive
same,AC50,[7],28.1 µM (active) and 24.6 µM (active)
same,outcome,[7],inactive
same,outcome,[8],inactive
same,outcome,[9],inactive
O=[N+]([O-])/N=C1\NCCN1Cc1ccc(Cl)nc1,outcome,[1],inactive
same,outcome,[2],inactive
same,outcome,[3],inactive
same,outcome,[4],inactive
same,outcome,[10],inactive
same,outcome,[5],inactive
same,outcome,[6],inactive
same,outcome,[7],inactive
same,outcome,[8],inactive
same,outcome,[9],inactive
N#CN,outcome,[1],inactive
same,outcome,[2],inactive
same,outcome,[3],inactive
same,outcome,[4],inactive
same,outcome,[5],inactive
same,outcome,[6],inactive
same,outcome,[7],inactive
same,outcome,[8],inactive
same,outcome,[9],inactive
COC(=O)c1ccccc1CS(=O)(=O)NC(=O)Nc1nc(OC)cc(OC)n1,outcome,[1],inactive
same,outcome,[2],inactive
same,outcome,[3],inactive
same,outcome,[4],inactive
same,outcome,[5],inactive
same,outcome,[6],inactive
same,outcome,[7],inactive
same,outcome,[8],inactive
same,outcome,[9],inactive
O=C(O)C(F)(F)C(F)(F)C(F)(F)C(F)(F)C(F)(F)C(F)(F)C(F)(F)F,outcome,[1],inactive
same,outcome,[2],inactive
same,outcome,[3],inactive
same,outcome,[4],inactive
same,outcome,[10],inactive
same,outcome,[6],inactive
same,AC50,[7],8.07 µM (active)
same,outcome,[7],inactive
same,outcome,[8],inactive
same,AC50,[9],1.5 µM (active)
same,outcome,[9],inactive
CC1(C)C(C=C(Cl)Cl)C1C(=O)OC(C#N)c1ccc(F)c(Oc2ccccc2)c1 (configuration not stated),outcome,[1],inactive
same,outcome,[2],inactive
same,outcome,[3],inactive
same,outcome,[4],inactive
same,AC50,[5],3.84 µM (active)
same,outcome,[6],inactive
same,AC50,[7],13.2 µM (active)
same,outcome,[8],inactive
same,AC50,[9],31.1 µM (active)
Oc1ccc(Cl)cc1Cc1ccccc1,AC50,[1],31.3 µM (active) [middle of 4 runs]
same,outcome,[1],inactive
same,AC50,[3],33.9 µM (active) [middle of 6 runs]
same,outcome,[3],inactive
same,AC50,[4],33.2 µM (active) [middle of 7 runs]
same,AC50,[6],31.3 µM (active) [middle of 7 runs]
same,AC50,[7],7.84 µM (active) [middle of 7 runs]
same,AC50,[8],14.7 µM (active) [middle of 7 runs]
Oc1cc(Cl)ccc1Oc1ccc(Cl)cc1Cl,AC50,[1],28.3 µM (active) and 27.8 µM (active) and 22.2 µM (active)
same,outcome,[1],inactive
same,AC50,[2],15.4 µM (active) [middle of 4 runs]
same,AC50,[3],32 µM (active) [middle of 4 runs]
same,AC50,[4],35.4 µM (active) [middle of 4 runs]
same,AC50,[6],30 µM (active) [middle of 4 runs]
same,AC50,[7],4.61 µM (active) [middle of 4 runs]
same,AC50,[8],10.7 µM (active) [middle of 4 runs]
same,AC50,[9],13.1 µM (active) and 9.31 µM (active) and 17 µM (active)
Cc1cc(C)nc(NC(=O)NS(=O)(=O)c2ccccc2C(=O)OC2COC2)n1,outcome,[1],inactive
same,outcome,[2],inactive
same,outcome,[3],inactive
same,outcome,[4],inactive
same,outcome,[5],inactive
same,outcome,[6],inactive
same,outcome,[7],inactive
same,outcome,[8],inactive
same,outcome,[9],inactive
CNC(=O)Oc1ccccc1OC(C)C,outcome,[1],inactive
same,outcome,[2],inactive
same,outcome,[3],inactive
same,outcome,[4],inactive
same,outcome,[10],inactive
same,outcome,[6],inactive
same,outcome,[7],inactive
same,outcome,[8],inactive
same,outcome,[9],inactive
COC(=O)c1ccccc1S(=O)(=O)NC(=O)Nc1nc(C)nc(OC)n1,outcome,[1],inactive
same,outcome,[2],inactive
same,outcome,[3],inactive
same,outcome,[4],inactive
same,outcome,[10],inactive
same,outcome,[6],inactive
same,outcome,[7],inactive
same,outcome,[8],inactive
same,outcome,[9],inactive
CNC(=O)CSP(=S)(OC)OC,outcome,[1],inactive
same,outcome,[2],inactive
same,outcome,[3],inactive
same,outcome,[4],inactive
same,outcome,[10],inactive
same,outcome,[6],inactive
same,outcome,[7],inactive
same,outcome,[8],inactive
same,outcome,[9],inactive
[2H]C1([2H])[n+]2ccccc2-c2cccc[n+]2C1([2H])[2H],outcome,[1],inactive
same,AC50,[2],5.27 µM (active)
same,outcome,[3],inactive
same,outcome,[4],inactive
same,outcome,[5],inactive
same,outcome,[6],inactive
same,AC50,[7],8.95 µM (active)
same,outcome,[8],inactive
same,outcome,[9],inactive
COP(=S)(OC)Oc1ccc([N+](=O)[O-])cc1,outcome,[1],inactive
same,AC50,[2],20.3 µM (active)
same,outcome,[3],inactive
same,outcome,[4],inactive
same,outcome,[5],inactive
same,outcome,[6],inactive
same,outcome,[7],inactive
same,AC50,[8],11.1 µM (active)
same,outcome,[9],inactive
CC[C@H](C)[C@H]1O[C@]2(C=C[C@@H]1C)C[C@@H]1C[C@@H](C/C=C(\C)[C@@H](O[C@H]3C[C@H](OC)[C@@H](O[C@H]4C[C@H](OC)[C@@H](O)[C@H](C)O4)[C@H](C)O3)[C@@H](C)/C=C/C=C3\CO[C@@H]4[C@H](O)C(C)=C[C@@H](C(=O)O1)[C@]34O)O2 (tested in a mixture with another compound),outcome,[1],inactive
same,AC50,[2],10.7 µM (active)
same,AC50,[3],12.2 µM (active)
same,AC50,[4],15 µM (active)
same,AC50,[10],6.63 µM (active)
same,AC50,[6],9.73 µM (active)
same,AC50,[7],5.3 µM (active)
same,AC50,[8],8.11 µM (active)
same,AC50,[9],6.68 µM (active)
COc1nn(CSP(=S)(OC)OC)c(=O)s1,outcome,[1],inactive
same,AC50,[2],20 µM (active)
same,outcome,[3],inactive
same,outcome,[4],inactive
same,outcome,[10],inactive
same,outcome,[6],inactive
same,outcome,[7],inactive
same,outcome,[8],inactive
same,outcome,[9],inactive
CCc1ccc(C(=O)NN(C(=O)c2cc(C)cc(C)c2)C(C)(C)C)cc1,outcome,[1],inactive
same,outcome,[2],inactive
same,outcome,[3],inactive
same,outcome,[4],inactive
same,outcome,[5],inactive
same,outcome,[6],inactive
same,outcome,[7],inactive
same,outcome,[8],inactive
same,outcome,[9],inactive
COP(=S)(OC)Oc1ccc(SC)c(C)c1,outcome,[1],inactive
same,outcome,[2],inactive
same,outcome,[3],inactive
same,outcome,[4],inactive
same,outcome,[5],inactive
same,outcome,[6],inactive
same,outcome,[7],inactive
same,outcome,[8],inactive
same,outcome,[9],inactive
